# hERG WT inh – qHTS for Inhibitors of KCHN2 3.1: Wildtype qHTS | Voltage-gated inwardly rectifying potassium channel KCNH2 (Homo sapiens), Q12809 | activity change, % at 1.84 µM | AID 720551, 2013 | 340,000 tested, 0.37% active | U2OS, BacMam KCNH2, thallium flux FluxOr; hits give low values;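 active = maximum activity change below -70%; inconclusive = maximum activity change between -70% and -50%; inactive = maximum activity change above -50%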
#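 U2OS cells were transduced with wild-type KCNH2 virus (2.03 x 10^8 / mL) for 4 h at room temperature, then cultured overnight at 37 C. Thallium flux was read with FluxOr dye. Rate constants were normalized to DMSO controls.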
# Luc counter – Counterscreen for Luciferase (Kinase-Glo TM) Inhibition | Luciferin 4-monooxygenase (Photuris pensylvanica), Q27757 | Kinase-Glo luciferase, ATP luminescence, 8 min | Potency, µM (top dose mostly 38.3 µM), hits mostly inhibitors | 200,000 tested, 0.28% active | AID 1379, 2008; active = well fitted inhibition curve with a large enough effect; inconclusive = small, poorly fitted or top-dose-only effect; note: nearly all actives have a fitted effect of over 60% in size
#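 Recombinant Kinase-Glo luciferase, 10 uM ATP (linear range), luciferin; imidazole pH 7.2 / KCl / MgCl2 / Tween / BSA buffer; 8 min RT; luminescence.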
# KCNH2 3.1 inh – qHTS for Inhibitors of KCHN2 3.1: Mutant qHTS. Potassium voltage-gated channel subfamily H member 2, brain isoform KCNH2 3.1 (human). activity change, % (tested at about 1.8 µM). AID 720553, 2013. 340,000 tested, 0.95% active. U2OS KCNH2 3.1, thallium flux FluxOr; hits give low values;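 active = maximum activity change below -70%; inconclusive = maximum activity change from -70% to -50%; inactive = maximum activity change above -50%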;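 note: thallium influx rate constant from kinetic fluorescence after stimulation buffer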
#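 Steps: virus added to U2OS suspension (4 h, RT, dark); medium with 10% FBS added, cells plated, 37 C overnight; FluxOr/Red40 loading buffer 45 min RT; stimulation buffer, 2 min kinetic read; rate constant normalized.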
# Numbers stand for hits; n = inactive; u = inconclusive; x = not tested or not shown; [ ] = remark or other dose. Shown are actives, neighbours in structure and some others; about 1.2% of the full set was active somewhere.
SMILES,hERG WT inh,Luc counter,KCNH2 3.1 inh
O=C(Nc1ccccc1)c1ccc(NCCN2C(=O)CCC2=O)c([N+](=O)[O-])c1,n,n,n
COC(=O)CC1c2ccccc2C(Cc2ccc3c(c2)OCO3)=C(C)N1C(=O)OC (configuration not stated),x,n,x
O=c1c(Cl)c(Nc2cccc(Cl)c2)cnn1-c1nc2ccccc2s1,n,n,-106.1
Cc1cc(C)c2sc(N(CCCN(C)C)C(=O)CN3C(=O)c4ccccc4C3=O)nc2c1,n,n,n
Cn1c(SCC(=O)N2CCOCC2)nnc1-c1ccco1,n,x,n
CC(C)=CCC12Oc3cc(O)ccc3C1(O)Oc1cc3c(c(O)c1C2=O)C=CC(C)(C)O3 (configuration not stated),n,x,n
CCC(C)[C@H]1CNCCN1CCC12CC3CC(CC(C3)C1)C2 (some centres not stated),n,x,-136.2
NC(=O)c1ccsc1NC(=O)CSc1ccccc1F,n,n,n
CC(C)Cn1c(N)c(C(=O)COC(=O)C2Cc3ccccc3CN2S(C)(=O)=O)c(=O)n(C)c1=O (configuration not stated),n,x,n
COc1ccc([N+](=O)[O-])c(C=CC(=O)c2ccccn2)c1,n,x,n
C/C(=N/NC(=O)c1ccccn1)c1ccc(O)cc1,n,x,n
CCc1ccc2nc(N(CCCN(C)C)C(=O)c3ccc(C(=O)c4ccccc4)cc3)sc2c1,n,x,-89
O=C(CSc1n[nH]c(=O)n1-c1cccnc1)N1CCOCC1,n,x,n
N#CC1=C(N)C2=C(N3CCCCC3)CCCC2C1(C#N)C#N (configuration not stated),n,n,n
CC(C)CNS(=O)(=O)c1ccc(CCC(=O)N2CCC(C(N)=O)CC2)cc1,n,n,-113
Oc1ccc(C(=S)N2CCCCCC2)cc1,n,n,n
Brc1ccc(-c2nc(N/N=C/c3cccnc3)c3ccccc3n2)cc1,n,7.1µM,n
COC(=O)C1=C(C(=O)OC)[C@@H]2N(C)c3ccccc3[C@@]23C[C@@H](C(=O)OC)N(S(=O)(=O)c2ccc(C)cc2)C3=N1,x,n[7.66 µM],x
CCOC(=O)C(=O)Cc1cccnn1,n,x,n
Cc1ccc(C)c(S(=O)(=O)N2CCN(c3ncccn3)CC2)c1,n,n,n
CC(=O)NC(CC(=O)OCC(=O)c1cc(C)ccc1C)c1ccccc1 (configuration not stated),n,x,n
Fc1ccc(/C=N/Nc2nccnc2Cl)cc1,n,x,n
CN(C)CCCN(C(=O)/C=C/c1cccs1)c1nc2ccc(F)cc2s1,n,n,n
O=C(O)CC[C@]1(C(=O)O)CCC(=O)c2ccccc21,x,n[7.66 µM],x
CN(C)CCN(C(=O)/C=C/c1cccs1)c1nc2c(F)cc(F)cc2s1,n,n,n
SMILES,hERG WT inh,Luc counter,KCNH2 3.1 inh
O=C1CCCCC1Nc1ccc(Br)cc1 (configuration not stated),n,x,n
COc1ccc(/C=N/N=C(\N)c2nonc2N)cc1,n,10µM,n
Fc1ccc(NCc2cn3ccccc3n2)cc1,n,11.2µM,n
Cc1nc(NCCO)c2nc(-c3ccccc3)n(CCN(C)C)c2n1,x,n,x
O=C(CN1CCN(Cc2ccccc2)CC1)Nc1ccccc1-c1ccccc1,-74,n,n
COc1ccc(NC(C)=O)cc1S(=O)(=O)N1CCN(C(=O)c2ccccc2F)CC1,n,x,n
O=C(CN1CCN(CC(=O)Nc2ccc(Cl)cc2)CC1)Nc1ccc(F)cc1,-137,x,-118
O=C(N1CCCC1)C12CC3CC(CC(Cl)(C3)C1)C2,n,x,n
COC(=O)/C(=C\C(=O)c1ccc([N+](=O)[O-])cc1)Nc1ccc(OC)cc1,n,x,-77
C/C(=N/NC(=O)c1ccccn1)c1ccco1,n,7.08µM,n
CC(=O)NC(CC(=O)NNC(=O)C(C)Oc1ccccc1F)c1ccccc1 (configuration not stated),n,x,n
CCOC(=O)c1nn(-c2ccccc2)c(=O)cc1SC(C)CC (configuration not stated),n,n,n
NS(=O)(=O)c1cccc(NC(=O)CN2CCN(S(=O)(=O)c3ccc4c(c3)OCCO4)CC2)c1,n,x,n
Cn1c(=O)c(CCc2ccccc2)nc2cnc(N3CCNCC3)nc21,x,n,x
CCN1C(=O)[C@H]2[C@@H](c3ccc(C)cc3)N3C(=O)N(c4cccc(Br)c4)C(=O)[C@@]3(C)[C@H]2C1=O,n,x,-80.1
Cc1cccc(C(=O)NCCCNC(=O)c2ccc(C)nc2)c1,n,x,n
COc1cc(CNC2CCCCCC2)cc(OC)c1,n,n,-87
Cc1cccc(NC(=O)c2ncn3c2C(=O)N(C)CC3)c1,n,x,-83
O=C1CC2CC1C(C(=O)O)C2C(=O)O (configuration not stated),n,x,n

# Source: PubChem BioAssay
